Source: PubChem BioAssay (National Center for Advancing Translational Sciences (NCATS))
Tau filament bind: qHTS Assay for Tau Filament Binding; recombinant tau filaments, thioflavin S fluorescence, 15 h; filaments grown with octadecylsulfate alongside compound; Potency, µM (top dose mostly 57.1 µM), for inactives: at the top dose activity change, negative = inhibition; 2% of 71,000 active; AID 596, 2007;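 also: % is scaled to controls: 0 for no effect and ±100 for the full control effect; actives lower thioflavin S fluorescence by blocking filaments or displacing dye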
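Tau 2 uM in ThS buffer dispensed; compound added; 60 uM ODS added (finals 1 uM tau, 30 uM ODS); 15 h 37 C; fluor ex450/em510.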
FLuc inh: qHTS Assay for Inhibitors of Firefly Luciferase; Luciferin 4-monooxygenase (Photinus pyralis), P08659; purified firefly luciferase, luminescence, 8 min; Potency, µM (top dose mostly 57.1 µM), for the others: at the top dose activity change, negative = inhibition, most hits filed as inhibitors; 2.2% of 72,000 active; also: % is scaled to controls: 0 for no effect and ±100 for the full control effect; nearly all actives have a fitted effect of over 40% in size
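qHTS concentration-response profiling: light output of P. pyralis luciferase with luciferin and 10 uM ATP, imidazole buffer pH 7.2. Read by luminescence after 8-min room-temperature incubation.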
PK Bst: Pyruvate Kinase. purified pyruvate kinase, luminescence ATP production; ribose 5-phosphate activator present at AC10. Potency, µM. 1.2% of 51,000 active; in the data active = potency below about 11 µM; inconclusive = mostly about 12 µM to 25 µM;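 the screen sought inhibitors and activators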;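 also: scaled between full activation by ribose 5 phosphate and full inhibition by luteolin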
Casp1 inh: qHTS Assay for Allosteric/Competitive Inhibitors of Caspase-1; P29466; 0.03% of 75,000 active; Caspase-1 enzyme, Ac-WEHD-AFC fluorogenic rate; AID 900, 2007; Potency, µM (titrated, usually from 57.5 µM), for the others: at the highest dose activity change, negative = inhibition, usual class: inhibitors;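 also: plate controls were vehicle for no effect and no substrate for full effect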
Casp7 inh: qHTS Assay for Allosteric/Competitive Inhibitors of Caspase-7; recombinant caspase-7, Ac-DEVD-AFC fluorescence rate; Potency, µM (top dose mostly 57.5 µM), for the others: at the top dose activity change, negative = inhibition, most hits filed as inhibitors; 0.02% of 75,000 active; AID 889, 2007; active = well fitted inhibition curve with a large enough effect in the main read-out, with a control signal flat, not every such curve was filed as active; inconclusive = small, poorly fitted or top-dose-only effect, or a change in a side signal; also: % of control where 0% means no effect
Active calls of the source: *; ? = inconclusive; nt = no result given; ! = repeats disagree; [ ] = dose if it differs, or a comment. A selection: hits, their analogues and other compounds. The true share with any hit is near 4%. Unless noted, calls follow the shape of the dose curve; as a rule, active = well fitted curve in the direction sought with a large enough effect; inconclusive = small, poorly fitted or top-dose-only effect, or another doubt; inactive = no such curve, though single readings can be large; an effect the other way counts as inactive or inconclusive. Potency is read from the fitted curve at half-maximal effect.

SMILES	Tau filament bind	FLuc inh	PK Bst	Casp1 inh	Casp7 inh
Cc1o[nH]c(=O)c1C[C@H](N)C(=O)O	31.6µM*!	-3.2%	nt	0.4%	3.7%
N#CCCCC[N+]12CN3CN(CN(C3)C1)C2	13.7%[11.4 µM]	3.6%[11.4 µM]	nt	2.2%[11.5 µM]	1.8%[11.5 µM]
CCCCCn1c(N)c(C(=O)NCCN2CCOCC2)c2nc3ccccc3nc21	54.8%	-8.6%	>57	nt	?
[O]=[Cr](=[O])([OH])[O][Cr](=[O])(=[O])[OH]	1.26µM*!	nt	nt	1.6%	-0.7%
CN1CC[C@@]2(CCCN(C(=O)Oc3ccccc3)C2)C1	10.1%	0.0%[11.4 µM]	nt	-3.2%	-1.8%
Cc1o[nH]c(=O)c1C[C@@H](N)C(=O)O	?	-0.6%	nt	0.6%	0.2%
C[C@H](NC(C)(C)C)C(=O)c1cccc(Cl)c1	-20.2%[25.6 µM]	2.9%[25.5 µM]	nt	-3.2%[25.7 µM]	1.1%[25.7 µM]
C=CCn1c(O)c(C(C)=Nc2ccc(N(CC)CC)cc2)c(=O)[nH]c1=O	15.8µM*	0.4%	>57	-4.5%	-5.1%
COC(=O)/C=C\C(=O)N[C@@H]1CC[C@@]2(O)[C@H]3Cc4ccc(O)c5c4[C@@]2(CCN3CC2CC2)[C@@H]1O5	31.6µM*	-0.1%	nt	0.8%	0.1%
O=[As](O)(O)c1ccc(N=Nc2ccc(O)cc2)cc1	3.16µM*	-2.4%[11.4 µM]	nt	-2.0%[11.5 µM]	-0.3%[11.5 µM]
Nc1c(C(=O)NCc2ccco2)c2nc3ccccc3nc2n1Cc1ccc(F)cc1	nt	0.8%[25.5 µM]	>25.6	nt	nt
CNc1ccc2oc(C[C@H]3O[C@]4(CC[C@H]3C)O[C@H]([C@H](C)C(=O)c3ccc[nH]3)[C@H](C)C[C@H]4C)nc2c1C(=O)O	39.8µM*	-0.3%	nt	-9.9%	-20.8%
CCCCc1ccc2[nH]cc(CCN)c2c1	15.8µM*	3.4%	>57	-1.3%	1.7%
O=Cc1ccc(Cl)cc1Cl	17.8%	nt	nt	-1.6%	-0.4%
CCn1nc(-c2cccs2)nc2c(=O)n(C)c(=O)nc1-2	-8.1%	0.3%	>57	0.794µM*	?
CN1CC[C@]2(C)c3cc(O)ccc3N(C)[C@@H]12	31.6µM*!	-0.9%[11.4 µM]	nt	-15.9%[25.7 µM]	-4.7%[25.7 µM]
CCOc1ccc(-c2cc(C(=O)N3CCC4(CC3)OCCO4)c3ccccc3n2)cc1	3.6%	0.631µM*	0.71*	0.3%	-0.3%
O=C(O)c1cc[c]([Hg][Cl])cc1	-6.3%	15.8µM*	nt	?	-6.3%
N#C/C(=C\c1ccc(O)c(O)c1)C(N)=S	78.4%	25.1µM*!	nt	-7.0%	-8.3%
Cn1cnc2cc(NC(=O)c3ccc(Cl)cc3)ccc21	19.7%	12.6µM*	nt	-1.6%	0.1%
O=C1C=Cc2ccccc2C1=O	nt	nt	nt	-6.8%	-8.1%
CC1=NN(c2ccccc2)C(=O)[C@@H]1N=Nc1ccc([As](=O)(O)O)c(O)c1	3.16µM*	-2.1%[11.4 µM]	nt	0.9%[11.5 µM]	-1.4%[11.5 µM]
O=C1C=CC(=O)c2c(O)cccc21	nt	nt	nt	20µM*	?
CC[n+]1c(-c2ccccc2)c2cc(N)ccc2c2ccc(N)cc21	0.316µM*	nt	nt	nt	?
NCCc1c[nH]c2ccccc12	3.2%	0.9%	nt	2.0%	1.5%
SMILES	Tau filament bind	FLuc inh	PK Bst	Casp1 inh	Casp7 inh
O=C(O)[C@@H]1C[C@H]2C[C@@H](CP(=O)(O)O)CC[C@H]2CN1	31.6µM*	-0.6%	nt	-4.8%	-0.5%
CC(c1ccccc1F)n1cc(C(=O)Nc2ccc3nc[nH]c3c2)nn1 (configuration not stated)	0.5%	-3.9%	?	1.4%	1.0%
CN(C)C(=O)Nc1ccc(Cl)cc1	-0.8%	nt	nt	-0.3%	2.2%
N#CC(C#N)=Cc1cc(O)c(O)c(O)c1	10.5%	-3.5%	nt	0.2%	0.1%
O=P(O)(O)CCP(=O)(O)O	1.2%[11.4 µM]	2.1%[11.4 µM]	nt	-2.3%[11.5 µM]	0.4%[11.5 µM]
CN1CCN(C(=O)COc2ccc3ccccc3c2Br)CC1	15.8µM*	0.0%	>57	?	?
N[C@@H](Cc1cc(O)c(O)cc1O)C(=O)O	25.1µM*	-3.7%	nt	?	?
COC[C@]12CN(C=O)C3C4C(OC)C1[C@@]3(C1CC3(O)C(OC)C(O)C4(OC(C)=O)C1C3OC(=O)c1ccccc1)[C@@H](OC)CC2O (some centres not stated)	nt	nt	nt	-1.8%	2.1%
O=C1C[C@@H]2OCC=C3CN4CC[C@]56c7ccccc7N1[C@H]5[C@@H]2[C@H]3C[C@@H]46	?	2.1%[11.4 µM]	nt	nt	nt
O=[N+]([O-])c1cccc(O)c1	6.5%	nt	nt	-4.9%	0.6%
Cc1ccc2c(c1N)C(=O)c1ccccc1C2=O	3.98µM*	nt	nt	-6.0%	-4.6%
O=C(Nc1ccc2c(c1)OCO2)c1cn(Cc2ccc(F)cc2)nn1	12.6µM*	-6.4%	>57	-3.2%	-0.2%
CCCc1cc2c(n1CCO)C(C)C1CN(C(=O)c3ccccc3)C(C)(C(=O)OC)C21 (configuration not stated)	45.1%	nt	nt	-6.6%	-9.1%
CC1(C)CN=C(Nc2nc3ccccc3s2)S1	-7.2%	15.8µM*	nt	-0.2%	-1.4%
Oc1ccc2c3c1O[C@H]1c4[nH]c5c(c4C[C@@]4(O)[C@@H](C2)N(CC2CC2)CC[C@]314)C[C@]1(O)[C@H]2Cc3ccc(O)c4c3[C@@]1(CCN2CC1CC1)[C@@H]5O4	11.4%	0.1%	nt	-1.2%	-2.7%
Nc1nc(N)c(N=Nc2ccc([As](=O)(O)O)c(O)c2)c(N)n1	-2.6%[11.4 µM]	0.0%[11.4 µM]	nt	-1.1%[11.5 µM]	-4.8%[11.5 µM]
O=C(O)c1cccc(Cl)c1	17.6%	nt	nt	0.8%	0.7%
CC1=C[C@@H]2c3cccc4[nH]cc(c34)C[C@H]2N(C)C1	91.2%	-2.2%	nt	nt	nt
Clc1ccc(C(c2ccccc2Cl)C(Cl)(Cl)Cl)cc1 (configuration not stated)	1.4%	nt	nt	-3.2%	-1.0%
C#CCN[C@@H](C)Cc1ccccc1	-9.6%	1.0%	nt	3.1%	0.7%
CCCN1CCO[C@@H]2c3cc(O)ccc3OC[C@@H]21	39.8µM*	?	nt	-1.1%	-0.5%
Cl/C=C/CCl	11.9%	nt	nt	-0.8%	0.9%
C/C=C1\C[C@H](C)[C@](O)(CO)C(=O)OCC2=CCN3CC[C@@H](OC1=O)[C@@H]23	-22.4%	0.5%[11.4 µM]	nt	nt	nt
NNCc1cccc(O)c1	-0.2%	31.6µM*	nt	-5.6%	-0.1%
S=C=S	9.1%	nt	nt	-2.3%	-0.4%
SMILES	Tau filament bind	FLuc inh	PK Bst	Casp1 inh	Casp7 inh
O=S(=O)(O)/C(=C\c1ccccc1)c1ccccc1 (tested in a mixture with another compound)	13.0%[11.4 µM]	-2.3%[11.4 µM]	nt	0.7%[11.5 µM]	-3.5%[11.5 µM]
Cc1cc(N=Nc2ccccc2C)ccc1N	7.94µM*	nt	nt	-2.4%	-1.1%
Nc1ccc(N2CCN(Cc3ccccc3Cl)CC2)c(Cl)c1	25.1µM*	-1.4%	nt	-0.9%	-1.8%
COc1ccc(Cn2c(N)c(C(=O)NCc3ccco3)c3nc4ccccc4nc32)cc1	6.31µM*	1.9%	nt	nt	?
Cc1ccc(C(=O)Nc2nc3ccccc3n2CCN2CCCC2)cc1	174.3%	12.6µM*	nt	-1.7%	0.8%
O=C(Nc1ccccc1)N1CC[C@@]2(CCCNC2)C1	-0.9%	1.6%[11.4 µM]	nt	?	-0.2%
C[C@]1(O)CC[C@H]2[C@@H]3[C@@H](O)CC4=CC(=O)CC[C@@]4(C)[C@H]3CC[C@]21C	9.6%[11.4 µM]	1.1%[11.4 µM]	nt	-1.0%[11.5 µM]	1.2%[11.5 µM]
CN1Cc2ccccc2[C@@H]2c3cccc4[nH]cc(c34)C[C@H]21	25.1µM*	1.4%	nt	-11.4%	-18.9%
O=[N+]([O-])c1ccc2c3c(cccc13)CC2	25.1µM*	nt	nt	-3.2%	-3.9%
